Compounds with a hit are over-represented: about 3.2% of the library has one in this group of screens.
Sm TGR inh: qHTS Assay for the Inhibitors of Schistosoma Mansoni Peroxiredoxins | Potency, µM (series often up to 114 µM), most hits filed as inhibitors | purified TGR, DTNB reduction, TNB absorbance 405 nm | AID 485364, 2010 | actives 3% (n = 360,000); note: nearly all actives have a fitted effect of over 60% in size
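TGR 20 nM + NADPH 100 uM (dispensed conc.), cpd preinc 15 min RT; start with NADPH (500 uM addition) then DTNB (15 mM addition). Kinetic TNB absorbance, 405 nm filter. Four-parameter Hill fit across titration.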
AmpC inh detg: qHTS Inhibitors of AmpC Beta-Lactamase (assay with detergent). Potency, µM (highest dose often 114 µM), usual class: inhibitors. actives 0.041% (n = 370,000). AmpC hydrolysis of nitrocefin, absorbance 480 nm, 0.01% Triton; note: nearly all actives have a fitted effect of over 25% in size
Target sequence (P00811 whole entry, looked up): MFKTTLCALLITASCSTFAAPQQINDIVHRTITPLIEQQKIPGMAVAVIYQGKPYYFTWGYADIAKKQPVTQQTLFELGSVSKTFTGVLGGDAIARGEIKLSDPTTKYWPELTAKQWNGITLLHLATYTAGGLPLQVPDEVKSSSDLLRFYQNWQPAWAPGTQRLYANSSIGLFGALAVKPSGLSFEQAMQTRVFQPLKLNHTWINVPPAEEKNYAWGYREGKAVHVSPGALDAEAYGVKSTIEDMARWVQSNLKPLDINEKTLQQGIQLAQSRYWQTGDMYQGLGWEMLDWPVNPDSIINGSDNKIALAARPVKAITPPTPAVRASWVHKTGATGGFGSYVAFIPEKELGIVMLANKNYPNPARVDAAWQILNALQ
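20 mM phosphate pH 7.0 + 0.01% (detergent screen) or 0.0001% Triton X-100; 5.3 nM AmpC reagent; cpd preinc 15 min RT; nitrocefin (800 uM stock) to start; A480 q20 s × 4 min; Activity was normalised to no-enzyme and no-compound control wells.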
RE007 growth inh: qHTS Assay for Inhibitors of the HIV-1 protein Vpr. S. pombe RE007 Vpr strain, BacTiter-Glo ATP luminescence, 24 h. Potency, µM (highest dose often 92.2 µM), hits mostly inhibitors. actives 0.21% (n = 360,000). AID 651644, 2012; active = well fitted falling curve with a large enough effect; inconclusive = small, poorly fitted or top-dose-only effect; inactive = no such curve, though single readings can be large or run the other way; note: nearly all actives have a fitted effect of over 50% in size
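Fission yeast RE007 carrying one integrated HIV-1 vpr copy, seeded at OD 0.01 in PMG+AL medium with 23 nL pinned compound. Grown 24 h at 30 degrees; viability read by BacTiter-Glo luminescence after 5 min.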
AMA1 RON2 block: qHTS for Inhibitors of AMA1-RON; Towards Development of Antimalarial Drug Lead: Primary Screen | Potency, µM (titrated, usually from 58.2 µM), usual class: inhibitors | actives 0.2% (n = 360,000) | AID 720542, 2013 | AlphaScreen AMA1-biotinylated RON2 peptide binding; note: nearly all actives have a fitted effect of over 45% in size
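AMA1 (3D7) with his tag at 25 nM final met compounds first, then biotinylated RON2 peptide at 25 nM; detection used donor plus acceptor beads, 10 µg/mL apiece, read by AlphaScreen after 30 min at room temperature.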
AmpC inh no detg: qHTS Inhibitors of AmpC Beta-Lactamase (assay without detergent); P00811; AmpC nitrocefin hydrolysis, absorbance 480 nm, 0.0001% Triton; Potency, µM (highest dose often 57.1 µM), usual class: inhibitors; actives 0.52% (n = 330,000); note: nearly all actives have a fitted effect of over 20% in size
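20 mM phosphate pH 7.0 + 0.01% (detergent screen) or 0.0001% Triton X-100; 5.3 nM AmpC reagent; cpd preinc 15 min RT; nitrocefin (800 uM stock) to start; A480 q20 s × 4 min; Activity was normalised to no-enzyme and no-compound control wells.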
Numbers stand for hits; - = inactive; ? = inconclusive; . = no result given; [ ] = another dose, or the depositor's remark. Unless noted, calls come from the whole dose curve; as a rule, active = well fitted curve in the direction sought with a large enough effect; inconclusive = small, poorly fitted or top-dose-only effect, or another doubt; inactive = no such curve, though single readings can be large; an effect the other way counts as inactive or inconclusive.

SMILES	Sm TGR inh	AmpC inh detg	RE007 growth inh	AMA1 RON2 block	AmpC inh no detg
CCOC(=O)C1CCN(c2c(C(=O)c3ccc(OC)cc3)cnc3ccccc23)CC1	-	-	.	.	.
CCN(c1ccccc1)S(=O)(=O)c1ccc(OC)c(NC(=O)CCc2nc3ccccc3c(=O)[nH]2)c1	-	?	-	-	35.5µM
CCOc1ccc(C(c2c(O)cc(C)n(Cc3ccco3)c2=O)N2CCN(C)CC2)cc1 (centres undefined)	7.94µM	-	.	.	.
COc1ccccc1N1CCN(Cc2ccc(OC)c(OC)c2OC)CC1	-	?	-[3.69 µM]	-	-
Cc1ccc(NC(=O)C(=O)NCC(c2cccnc2)N2CCN(Cc3ccccc3)CC2)cc1Cl (centres undefined)	-	-	.	.	.
Cc1cc(C)n2nc(-c3ccsc3-n3c(C)ccc3C)cc2n1	3.5µM	-	-	-	-
Cc1c(C)n(Cc2ccccc2)c2ccc(C(=O)NCCc3ccccc3Cl)cc12	-	-	.	.	.
c1coc(-c2ccc3ncnc(NCc4cccs4)c3c2)c1	32µM	-	.	.	-
CCCCn1c(N)c(N(CCOC)C(=O)c2ccc(-c3ccc(Cl)cc3)o2)c(=O)[nH]c1=O	44.7µM	-	-	-	-
Cc1ccccc1-c1ccnc2c(-c3ccc(F)cc3)c(C)nn12	-	-	.	.	.
CCN(CC)Cc1c(NC(=O)c2ccc(OC)cc2)sc2c1CCCC2	-	-	.	.	.
Cc1cccc(NC(=O)Cn2cc(S(=O)(=O)N3CCCC3)c(S(=O)(=O)N3CCCC3)c2)c1C	-	-	.	.	.
O=C1COc2cc(S(=O)(=O)NCc3ccco3)c(Cl)cc2N1	16µM	-	.	.	-
OC1CCN(Cc2ccc(OCc3ccccc3)cc2)CC1	-	?	-	-	-
Cc1nn(C)c2c1c(-c1ccccc1)cc(=O)n2CC(=O)NC(C)C	-	-	.	.	.
COc1cc(NC(=O)CC2C(=O)OCCN2Cc2ccccc2)cc(OC)c1 (centres undefined)	-	-	.	.	.
CCOC(=O)c1oc2ccccc2c1NC(=O)c1cccc(OC)c1	-	-	-	-	-
CC(C)COCC1CC2(CC(C)(c3csc(N)n3)OC2=O)C(=O)O1 (centres undefined)	?	-	-	-	-
S=C(NCc1cccnc1)Nc1ccc(Cl)cc1	40µM	-	-	-	-
Cc1ccc(CNC(=O)C(CC(C)C)NS(=O)(=O)c2ccc3c(c2)oc(=O)n3C)cc1 (centres undefined)	-	-	.	.	.
Cc1ccc(NC(=O)CCC(=O)c2cccs2)nc1	50µM	?	-	-	?
CNc1ccc(Br)cc(C(=O)/C=C/c2ccc(OC)cc2)c1=O	11µM	?	-	-	-
O=[N+]([O-])C(=C1Nc2ccccc2N1)/C(Cl)=C(/Cl)Br	6.31µM	-	-	-	-
Cc1cc2oc(=O)c(CC(=O)O)c(C)c2c2occ(-c3ccc(F)cc3)c12	-	-	.	.	.
COC(=O)/C(=C/c1c[nH]c2ccccc12)NC(C)=O	-	-	-	-	-
SMILES	Sm TGR inh	AmpC inh detg	RE007 growth inh	AMA1 RON2 block	AmpC inh no detg
COc1cccc(CCNC(=O)c2c(O)nc3cc(C)ccn3c2=O)c1	-	-	.	.	.
Cc1cc(O)c(C(c2ccc(F)cc2)N2CCCCC2)c(=O)n1Cc1ccco1 (centres undefined)	20µM	-	.	.	.
COc1ccc(/C=C/C(=O)c2ccc(OC)cc2OC)cc1	-	-	-	-	-
Cn1c(=O)c2ccccc2n2c(CCl)nnc12	32µM	-	-	-	-
Cc1c(NC(=O)c2cc(=O)c3cc(Cl)ccc3o2)c(=O)n(-c2ccccc2)n1C	-	-	.	.	.
Nc1c(-c2nc(-c3ccc4c(c3)OCO4)cs2)c2ccccn2c1C(=O)c1ccccc1	-	-	.	.	.
O=C(CCN1CCN(c2ccccc2)CC1)c1ccc(Br)cc1	-	-	?	-	-
Cc1nc2ccc(S(=O)(=O)NCC(=O)N3CCc4ccccc43)cc2s1	56.2µM	-	-	-	-
Cc1cc2c(C(C)C)c(O)c(O)c(C=O)c2c(O)c1-c1c(C)cc2c(C(C)C)c(O)c(O)c(C=O)c2c1O	50.1µM	-	.	.	-
COc1cc(OC)c(NC(=O)c2noc3c2CSc2ccccc2-3)cc1Cl	2.51µM	-	.	.	.
CCC(=O)NC(c1ccccc1OC)c1ccc2cccnc2c1O (centres undefined)	-	?	-	-	-
O=C(O)c1ccc2c(c1)C(=O)N(CCc1ccc(O)cc1)C2=O	-	?	.	.	-
Cn1cnnc1SCc1ccc(-c2ccc(Br)cc2)o1	25.1µM	?	-	-	-
O=[N+]([O-])c1cccc(N=NN(CCO)c2cccc([N+](=O)[O-])c2)c1	-	-	-	-	-
Cc1cc(NC(c2cccnc2)c2ccc3cccnc3c2O)no1 (centres undefined)	-	-	-	20µM	-
O=Cc1s/c(=N\S(=O)(=O)c2ccccc2)n(CCCCl)c1Cl	0.631µM	?	-	-	-
CSc1nc(N)c(N=Nc2ccc([As](=O)(O)O)cc2)c(=O)[nH]1	0.32µM	-	-	-	-
CCOC(=O)C1(C)C=C(Nc2cccc(C)c2)C(=O)N1c1ccccc1 (centres undefined)	-	-	.	.	.
O=C1OC(c2cccs2)=N/C1=C/c1ccc(-c2cccc(C(=O)O)c2)o1	22µM	-	-	-	-
CCN(CC)c1ccc(S(=O)(=O)N2CCCCC2)cc1NC(=O)C1CCC1	50µM	-	-	-	-
Cc1ccc(CN2CCCn3nc(C(=O)NCc4ccc(N(C)C)cc4)cc3C2=O)cc1	-	-	.	.	.
CC(NC(=O)Cn1ncc2c3ccccc3n(Cc3ccc(F)cc3)c2c1=O)c1ccccc1 (centres undefined)	-	-	.	.	.
COc1ccc(N2CCN(CCCNC(=O)c3nnc(Cc4ccccc4Cl)o3)CC2)cc1	-	-	.	.	.
